{
  "source": "the supplement of paper PMC10849652",
  "note": "Targets with a hit are over-represented here; the source holds about 8,800 in all. About 0.5% of all pairs of compound and target were hits. A number with no mark means an inactive call.",
  "data": [
    {"compound": "C1=CC=C2C(=C1)C3=NNC4=CC=CC(=C43)C2=O", "assay": "log2 fold change, soluble protein after heating vs DMSO (PISA); higher = thermal stabilisation; K562 lysate, 10 uM; active = over 0.2 and 3.5 SD of the protein, either way, in both replicates (recomputed)", "in_short": "(§1)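 A 30 min treatment with 10 μM compound was applied to crude K562 extract at 1 mg/mL protein in PBS pH 7.4 with 1 mM MgCl2. Heating for 3 min spanned 48°C-58°C, after which aliquots were pooled, adjusted to 0.5% NP-40 at 4°C and spun at 21,000xg for 90 min. TMTpro 16plex LC-MS/MS of the supernatant, with channel sums equalised, gave values recorded as log-two fold change in thermal stability against solvent controls, from duplicates.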", "values": [
      {"target": "UBXN2B (UniProt Q14CS0)", "log2 fold change": 0.149},
      {"target": "TRAF2 isoform 2 (UniProt Q12933)", "log2 fold change": -0.015},
      {"target": "TMOD1 (UniProt P28289)", "log2 fold change": 0.013},
      {"target": "TPD52L2 isoform 7 (UniProt O43399)", "log2 fold change": 0.036},
      {"target": "TMEM199 (UniProt Q8N511)", "sequence (Q8N511 whole entry, looked up)": "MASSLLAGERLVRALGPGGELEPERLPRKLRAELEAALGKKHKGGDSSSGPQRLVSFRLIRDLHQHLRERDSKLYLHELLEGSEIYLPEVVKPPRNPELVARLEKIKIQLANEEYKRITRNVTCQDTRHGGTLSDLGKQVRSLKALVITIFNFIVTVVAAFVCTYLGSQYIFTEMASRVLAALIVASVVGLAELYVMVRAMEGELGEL", "log2 fold change": -0.087},
      {"target": "TBCE (UniProt Q15813)", "log2 fold change": -0.07},
      {"target": "TDRD3 isoform 3 (UniProt Q9H7E2)", "log2 fold change": -0.085},
      {"target": "TRIM33 (UniProt H0Y612)", "log2 fold change": -0.009},
      {"target": "TGOLN2 isoform 7 (UniProt O43493)", "sequence (O43493 whole entry, looked up)": "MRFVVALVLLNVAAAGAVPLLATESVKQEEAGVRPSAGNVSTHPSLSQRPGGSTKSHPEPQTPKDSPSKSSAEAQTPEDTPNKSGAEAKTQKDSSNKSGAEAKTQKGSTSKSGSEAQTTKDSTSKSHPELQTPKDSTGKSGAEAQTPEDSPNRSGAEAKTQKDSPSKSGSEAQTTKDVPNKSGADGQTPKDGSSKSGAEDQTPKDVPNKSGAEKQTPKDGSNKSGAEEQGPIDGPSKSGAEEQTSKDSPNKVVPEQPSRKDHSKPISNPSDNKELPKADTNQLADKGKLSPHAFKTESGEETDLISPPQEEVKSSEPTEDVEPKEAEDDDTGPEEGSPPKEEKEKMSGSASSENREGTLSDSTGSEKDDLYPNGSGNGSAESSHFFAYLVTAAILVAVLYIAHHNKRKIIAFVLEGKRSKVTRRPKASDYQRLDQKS", "log2 fold change": 0.012},
      {"target": "TBL3 (UniProt Q12788)", "log2 fold change": 0.043},
      {"target": "TECR (UniProt Q9NZ01)", "log2 fold change": -0.066},
      {"target": "TTK (UniProt P33981)", "log2 fold change": 0.258},
      {"target": "TBL2 (UniProt Q9Y4P3)", "log2 fold change": -0.06},
      {"target": "TPP2 (UniProt P29144)", "log2 fold change": -0.02},
      {"target": "UBAP2 (UniProt Q5T6F2)", "log2 fold change": 0.016},
      {"target": "TMEM14C (UniProt Q9P0S9)", "sequence (Q9P0S9 whole entry, looked up)": "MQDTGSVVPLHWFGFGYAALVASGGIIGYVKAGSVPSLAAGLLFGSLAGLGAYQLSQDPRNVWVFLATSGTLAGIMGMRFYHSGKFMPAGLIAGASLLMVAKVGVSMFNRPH", "log2 fold change": 0.063},
      {"target": "TPM4 (UniProt P67936)", "sequence (P67936 whole entry, looked up)": "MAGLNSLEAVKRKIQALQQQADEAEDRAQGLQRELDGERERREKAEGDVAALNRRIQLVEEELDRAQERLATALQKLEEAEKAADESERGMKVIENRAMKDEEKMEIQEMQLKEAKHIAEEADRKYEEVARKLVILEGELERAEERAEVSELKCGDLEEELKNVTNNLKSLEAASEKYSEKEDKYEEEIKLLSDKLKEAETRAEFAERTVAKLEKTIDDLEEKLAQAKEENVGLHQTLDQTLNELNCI", "log2 fold change": 0.009},
      {"target": "TBK1 (UniProt Q9UHD2)", "sequence (Q9UHD2 whole entry, looked up)": "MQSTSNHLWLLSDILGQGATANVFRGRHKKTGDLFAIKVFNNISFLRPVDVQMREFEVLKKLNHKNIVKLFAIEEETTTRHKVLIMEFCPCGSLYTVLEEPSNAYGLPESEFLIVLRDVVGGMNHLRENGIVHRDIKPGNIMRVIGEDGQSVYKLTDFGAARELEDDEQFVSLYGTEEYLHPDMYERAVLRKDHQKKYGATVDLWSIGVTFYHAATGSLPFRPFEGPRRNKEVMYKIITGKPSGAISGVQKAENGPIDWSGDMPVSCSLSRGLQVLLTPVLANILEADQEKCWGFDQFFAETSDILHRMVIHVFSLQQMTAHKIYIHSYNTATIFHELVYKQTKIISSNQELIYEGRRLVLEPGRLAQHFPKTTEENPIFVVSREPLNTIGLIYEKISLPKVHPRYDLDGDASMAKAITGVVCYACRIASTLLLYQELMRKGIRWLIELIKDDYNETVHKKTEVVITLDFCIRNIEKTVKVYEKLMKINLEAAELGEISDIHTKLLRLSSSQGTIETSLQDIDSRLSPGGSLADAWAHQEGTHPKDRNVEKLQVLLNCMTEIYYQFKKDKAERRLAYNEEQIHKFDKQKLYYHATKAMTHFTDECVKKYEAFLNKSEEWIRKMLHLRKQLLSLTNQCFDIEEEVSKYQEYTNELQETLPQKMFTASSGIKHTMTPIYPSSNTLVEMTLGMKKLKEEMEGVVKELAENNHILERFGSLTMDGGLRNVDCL", "log2 fold change": 0.238},
      {"target": "TMPO (UniProt P42166)", "sequence (P42166 whole entry, looked up)": "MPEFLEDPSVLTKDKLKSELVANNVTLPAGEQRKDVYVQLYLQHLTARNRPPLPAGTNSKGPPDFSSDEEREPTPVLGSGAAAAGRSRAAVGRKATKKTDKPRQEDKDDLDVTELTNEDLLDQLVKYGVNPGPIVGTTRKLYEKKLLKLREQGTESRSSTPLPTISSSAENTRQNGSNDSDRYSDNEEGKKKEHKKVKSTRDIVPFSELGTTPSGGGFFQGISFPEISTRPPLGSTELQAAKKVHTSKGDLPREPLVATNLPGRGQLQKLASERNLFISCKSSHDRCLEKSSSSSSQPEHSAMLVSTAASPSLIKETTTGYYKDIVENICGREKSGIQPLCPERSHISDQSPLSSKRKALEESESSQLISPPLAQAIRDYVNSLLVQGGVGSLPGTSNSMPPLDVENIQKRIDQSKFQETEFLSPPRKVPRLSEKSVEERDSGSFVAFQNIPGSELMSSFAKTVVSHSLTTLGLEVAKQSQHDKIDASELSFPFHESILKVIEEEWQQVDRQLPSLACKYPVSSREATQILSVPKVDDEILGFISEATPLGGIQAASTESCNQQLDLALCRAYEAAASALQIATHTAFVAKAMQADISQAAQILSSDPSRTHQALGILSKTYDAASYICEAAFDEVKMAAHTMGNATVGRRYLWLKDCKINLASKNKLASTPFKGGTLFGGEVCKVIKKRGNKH", "log2 fold change": -0.026},
      {"target": "TFPI (UniProt P10646)", "sequence (P10646 whole entry, looked up)": "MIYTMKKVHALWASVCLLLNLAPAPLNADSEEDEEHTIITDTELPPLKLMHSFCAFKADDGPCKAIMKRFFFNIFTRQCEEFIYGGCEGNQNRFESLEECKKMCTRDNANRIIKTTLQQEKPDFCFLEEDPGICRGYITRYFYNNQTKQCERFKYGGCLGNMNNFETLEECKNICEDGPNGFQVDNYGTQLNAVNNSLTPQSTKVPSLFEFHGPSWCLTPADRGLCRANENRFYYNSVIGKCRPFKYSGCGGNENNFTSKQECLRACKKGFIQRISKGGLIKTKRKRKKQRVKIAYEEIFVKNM", "log2 fold change": -0.232},
      {"target": "TRIM11 (UniProt Q96F44)", "sequence (Q96F44 whole entry, looked up)": "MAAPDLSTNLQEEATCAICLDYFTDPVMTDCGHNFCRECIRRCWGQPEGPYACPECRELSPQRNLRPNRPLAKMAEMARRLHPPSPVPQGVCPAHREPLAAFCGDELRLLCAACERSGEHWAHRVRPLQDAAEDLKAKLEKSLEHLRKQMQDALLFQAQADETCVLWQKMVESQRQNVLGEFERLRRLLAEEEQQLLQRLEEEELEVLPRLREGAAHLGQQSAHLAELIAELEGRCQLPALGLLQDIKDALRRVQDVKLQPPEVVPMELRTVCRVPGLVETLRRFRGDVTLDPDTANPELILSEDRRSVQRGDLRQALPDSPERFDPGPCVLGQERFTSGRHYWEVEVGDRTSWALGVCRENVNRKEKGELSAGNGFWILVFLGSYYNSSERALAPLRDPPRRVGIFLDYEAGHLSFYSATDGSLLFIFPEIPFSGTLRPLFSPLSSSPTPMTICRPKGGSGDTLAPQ", "log2 fold change": -0.032},
      {"target": "TRIM25 (UniProt Q14258)", "log2 fold change": 0.008},
      {"target": "TRAPPC12 (UniProt Q8WVT3)", "sequence (Q8WVT3 whole entry, looked up)": "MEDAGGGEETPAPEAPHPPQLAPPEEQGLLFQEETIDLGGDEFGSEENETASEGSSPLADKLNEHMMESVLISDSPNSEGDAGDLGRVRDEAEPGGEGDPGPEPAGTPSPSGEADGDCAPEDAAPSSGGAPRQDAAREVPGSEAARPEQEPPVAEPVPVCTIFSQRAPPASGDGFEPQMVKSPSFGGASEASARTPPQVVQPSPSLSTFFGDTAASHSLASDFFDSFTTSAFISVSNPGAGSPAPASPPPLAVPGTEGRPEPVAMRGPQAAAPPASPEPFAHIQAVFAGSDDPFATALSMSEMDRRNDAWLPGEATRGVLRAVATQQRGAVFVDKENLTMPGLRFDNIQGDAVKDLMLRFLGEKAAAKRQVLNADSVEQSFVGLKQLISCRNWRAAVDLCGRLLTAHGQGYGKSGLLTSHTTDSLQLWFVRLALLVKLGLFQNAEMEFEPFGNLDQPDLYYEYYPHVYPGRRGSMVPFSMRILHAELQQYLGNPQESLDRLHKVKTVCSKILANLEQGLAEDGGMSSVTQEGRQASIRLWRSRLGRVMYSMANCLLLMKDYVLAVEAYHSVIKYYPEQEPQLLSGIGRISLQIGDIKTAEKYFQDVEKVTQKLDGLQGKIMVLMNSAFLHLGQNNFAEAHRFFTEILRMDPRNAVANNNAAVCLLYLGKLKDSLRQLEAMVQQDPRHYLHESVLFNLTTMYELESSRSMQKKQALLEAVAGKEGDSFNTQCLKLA", "log2 fold change": -0.061},
      {"target": "TSPAN13 (UniProt O95857)", "sequence (O95857 whole entry, looked up)": "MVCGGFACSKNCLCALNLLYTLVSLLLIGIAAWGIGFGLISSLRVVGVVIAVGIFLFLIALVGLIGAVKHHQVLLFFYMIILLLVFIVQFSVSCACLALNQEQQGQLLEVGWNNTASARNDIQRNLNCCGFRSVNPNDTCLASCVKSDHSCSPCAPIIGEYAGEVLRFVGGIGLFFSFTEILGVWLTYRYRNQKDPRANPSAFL", "log2 fold change": -0.167},
      {"target": "TLK2 isoform 2 (UniProt Q86UE8)", "sequence (Q86UE8 whole entry, looked up)": "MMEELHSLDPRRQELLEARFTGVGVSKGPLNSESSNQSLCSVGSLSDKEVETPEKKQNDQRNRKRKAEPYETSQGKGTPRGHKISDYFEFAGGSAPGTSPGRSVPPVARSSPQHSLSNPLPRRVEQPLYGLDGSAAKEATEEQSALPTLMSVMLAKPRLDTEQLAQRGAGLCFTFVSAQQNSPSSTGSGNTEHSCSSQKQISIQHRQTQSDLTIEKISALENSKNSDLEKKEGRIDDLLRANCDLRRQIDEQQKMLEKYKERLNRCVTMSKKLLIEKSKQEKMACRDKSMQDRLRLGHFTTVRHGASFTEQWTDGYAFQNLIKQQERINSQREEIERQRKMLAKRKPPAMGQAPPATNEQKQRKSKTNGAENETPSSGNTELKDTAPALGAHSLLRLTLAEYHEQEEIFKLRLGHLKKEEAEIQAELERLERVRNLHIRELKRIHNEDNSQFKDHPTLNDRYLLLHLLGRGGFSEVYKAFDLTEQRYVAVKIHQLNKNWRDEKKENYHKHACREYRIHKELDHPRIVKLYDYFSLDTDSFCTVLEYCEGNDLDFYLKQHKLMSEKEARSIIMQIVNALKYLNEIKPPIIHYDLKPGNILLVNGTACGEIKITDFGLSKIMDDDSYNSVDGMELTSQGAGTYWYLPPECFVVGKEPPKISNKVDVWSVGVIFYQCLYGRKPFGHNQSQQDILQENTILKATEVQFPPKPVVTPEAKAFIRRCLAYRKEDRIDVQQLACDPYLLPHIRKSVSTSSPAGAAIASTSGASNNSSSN", "log2 fold change": 0.171},
      {"target": "TDRKH (UniProt Q9Y2W6)", "log2 fold change": -0.086},
      {"target": "TRIM33 isoform 2 (UniProt Q9UPN9)", "log2 fold change": 0.008},
      {"target": "UBR4 (UniProt Q5T4S7)", "log2 fold change": -0.01},
      {"target": "TRIM44 (UniProt Q96DX7)", "log2 fold change": -0.038},
      {"target": "TMEM87A (UniProt Q8NBN3)", "log2 fold change": -0.027},
      {"target": "UBAP2L isoform 5 (UniProt Q14157)", "log2 fold change": 0.065},
      {"target": "UBTF (UniProt P17480)", "log2 fold change": 0.027},
      {"target": "TRIM56 (UniProt Q9BRZ2)", "log2 fold change": 0.033},
      {"target": "TRNAU1AP (UniProt Q9NX07)", "log2 fold change": -0.31},
      {"target": "TLE3 isoform 4 (UniProt Q04726)", "log2 fold change": -0.002},
      {"target": "TPM4 isoform 2 (UniProt P67936)", "log2 fold change": -0.016},
      {"target": "TTF2 (UniProt Q9UNY4)", "log2 fold change": -0.046},
      {"target": "TUBB6 (UniProt K7ES63)", "log2 fold change": -0.029},
      {"target": "TTI1 (UniProt O43156)", "log2 fold change": -0.003}
    ]},
    {"compound": "C1CCN(C1)C(=O)NC2=CC=CC(=C2)NC3=NC=C(C(=N3)NCCC4=CN=CN4)Br", "assay": "log2 fold change, soluble protein after heating vs DMSO (PISA); higher = thermal stabilisation; K562 lysate, 10 uM; active = over 0.2 and 3.5 SD of the protein, either way, in both replicates (recomputed)", "in_short": "as §1", "values": [
      {"target": "UBXN2B (UniProt Q14CS0)", "log2 fold change": -0.04},
      {"target": "TRAF2 isoform 2 (UniProt Q12933)", "log2 fold change": -0.008},
      {"target": "TMOD1 (UniProt P28289)", "log2 fold change": -0.005},
      {"target": "TPD52L2 isoform 7 (UniProt O43399)", "log2 fold change": 0.029},
      {"target": "TMEM199 (UniProt Q8N511)", "log2 fold change": -0.065},
      {"target": "TBCE (UniProt Q15813)", "log2 fold change": -0.027},
      {"target": "TDRD3 isoform 3 (UniProt Q9H7E2)", "log2 fold change": -0.059},
      {"target": "TRIM33 (UniProt H0Y612)", "log2 fold change": -0.065},
      {"target": "TGOLN2 isoform 7 (UniProt O43493)", "log2 fold change": -0.025},
      {"target": "TBL3 (UniProt Q12788)", "log2 fold change": 0.074},
      {"target": "TECR (UniProt Q9NZ01)", "log2 fold change": -0.008},
      {"target": "TTK (UniProt P33981)", "log2 fold change": 0.054},
      {"target": "TBL2 (UniProt Q9Y4P3)", "log2 fold change": -0.027},
      {"target": "TPP2 (UniProt P29144)", "log2 fold change": -0.003},
      {"target": "UBAP2 (UniProt Q5T6F2)", "log2 fold change": -0.009},
      {"target": "TMEM14C (UniProt Q9P0S9)", "log2 fold change": -0.177},
      {"target": "TPM4 (UniProt P67936)", "log2 fold change": -0.064},
      {"target": "TBK1 (UniProt Q9UHD2)", "log2 fold change": 0.214},
      {"target": "TMPO (UniProt P42166)", "log2 fold change": -0.004},
      {"target": "TFPI (UniProt P10646)", "log2 fold change": -0.096},
      {"target": "TRIM11 (UniProt Q96F44)", "log2 fold change": -0.046},
      {"target": "TRIM25 (UniProt Q14258)", "log2 fold change": 0.064},
      {"target": "TRAPPC12 (UniProt Q8WVT3)", "log2 fold change": -0.003},
      {"target": "TSPAN13 (UniProt O95857)", "log2 fold change": 0.202},
      {"target": "TLK2 isoform 2 (UniProt Q86UE8)", "log2 fold change": -0.012},
      {"target": "TDRKH (UniProt Q9Y2W6)", "log2 fold change": -0.011},
      {"target": "TRIM33 isoform 2 (UniProt Q9UPN9)", "log2 fold change": -0.03},
      {"target": "UBR4 (UniProt Q5T4S7)", "log2 fold change": -0.021},
      {"target": "TRIM44 (UniProt Q96DX7)", "log2 fold change": 0.053},
      {"target": "TMEM87A (UniProt Q8NBN3)", "log2 fold change": 0.031},
      {"target": "UBAP2L isoform 5 (UniProt Q14157)", "log2 fold change": 0.009},
      {"target": "UBTF (UniProt P17480)", "log2 fold change": 0.009},
      {"target": "TRIM56 (UniProt Q9BRZ2)", "log2 fold change": 0.039},
      {"target": "TRNAU1AP (UniProt Q9NX07)", "log2 fold change": -0.071},
      {"target": "TLE3 isoform 4 (UniProt Q04726)", "log2 fold change": -0.006},
      {"target": "TPM4 isoform 2 (UniProt P67936)", "log2 fold change": 0.016},
      {"target": "TTF2 (UniProt Q9UNY4)", "log2 fold change": 0.039},
      {"target": "TUBB6 (UniProt K7ES63)", "log2 fold change": -0.19},
      {"target": "TTI1 (UniProt O43156)", "log2 fold change": -0.032}
    ]}
  ]
}
